Structures are written as SMILES. Results filed as inconclusive are left out. Unmarked numbers belong to inactive results. Calls of active or inactive are those of the source. Calls follow the shape of the dose curve; as a rule, active = well fitted inhibition curve with a large enough effect in the repeat runs; inconclusive = weak or mixed curves; inactive = flat fitted curve, though single readings scatter.
% is scaled to controls: 0 for no effect and ±100 for the full control effect; potency is read from the fitted curve at half-maximal effect.

Sequence of Voltage-gated inwardly rectifying potassium channel KCNH2 (Homo sapiens) (Q12809 whole entry, looked up): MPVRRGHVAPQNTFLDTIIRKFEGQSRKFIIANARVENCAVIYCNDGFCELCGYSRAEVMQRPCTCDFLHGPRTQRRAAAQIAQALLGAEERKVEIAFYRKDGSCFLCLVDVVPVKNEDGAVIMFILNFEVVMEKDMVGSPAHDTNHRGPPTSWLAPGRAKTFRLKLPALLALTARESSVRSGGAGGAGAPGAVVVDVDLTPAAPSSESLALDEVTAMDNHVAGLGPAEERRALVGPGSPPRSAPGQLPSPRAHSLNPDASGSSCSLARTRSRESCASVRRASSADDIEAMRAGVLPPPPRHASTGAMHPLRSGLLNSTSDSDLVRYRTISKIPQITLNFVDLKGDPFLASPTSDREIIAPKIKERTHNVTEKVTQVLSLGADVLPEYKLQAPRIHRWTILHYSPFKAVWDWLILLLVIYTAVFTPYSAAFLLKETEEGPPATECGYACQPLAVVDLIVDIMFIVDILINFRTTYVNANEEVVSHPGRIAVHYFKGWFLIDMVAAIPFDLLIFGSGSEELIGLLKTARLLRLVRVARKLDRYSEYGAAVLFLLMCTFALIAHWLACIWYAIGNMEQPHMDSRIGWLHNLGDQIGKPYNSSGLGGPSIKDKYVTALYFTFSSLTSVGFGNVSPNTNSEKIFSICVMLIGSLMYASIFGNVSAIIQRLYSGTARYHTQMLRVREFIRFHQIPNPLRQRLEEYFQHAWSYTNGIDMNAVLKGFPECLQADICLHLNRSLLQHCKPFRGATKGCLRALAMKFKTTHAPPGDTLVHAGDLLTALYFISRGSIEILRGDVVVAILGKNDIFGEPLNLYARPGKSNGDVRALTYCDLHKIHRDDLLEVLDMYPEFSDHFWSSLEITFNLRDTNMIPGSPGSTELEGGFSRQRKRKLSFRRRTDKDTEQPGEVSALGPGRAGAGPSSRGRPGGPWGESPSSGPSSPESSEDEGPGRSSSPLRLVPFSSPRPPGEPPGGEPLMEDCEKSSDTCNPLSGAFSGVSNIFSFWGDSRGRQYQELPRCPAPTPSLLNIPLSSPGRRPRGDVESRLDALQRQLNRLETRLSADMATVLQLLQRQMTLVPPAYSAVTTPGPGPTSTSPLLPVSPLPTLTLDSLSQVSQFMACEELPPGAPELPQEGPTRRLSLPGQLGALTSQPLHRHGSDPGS

This test deals with Voltage-gated inwardly rectifying potassium channel KCNH2 (Homo sapiens) (UniProt Q12809). In words: Human Ether-a-go-go-Related Gene (hERG) channel small molecule antagonists: fluorescence cell-based qHTS assay (AID 1671200). Also: nearly all actives have a fitted effect of over 50% in size. The note with it: hERG-U2OS cells, FluxOR thallium flux fluorescence; series mostly up to 76.8 µM; activity change, negative = inhibition: at the top concentration. An excerpt:
National Center for Advancing Translational Sciences [NCATS]
U.S. Environmental Protection Agency [EPA]
National Institutes of Environmental Health Sciences [NIEHS]
National Toxicology Program [NTP]
U.S. Food and Drug Administration [FDA]
Mutations in the hERG channel cause Long QT (LQT) syndrome. LQT syndrome is a cardiac disorder which can cause ventricle arrhythmia and sudden death. Additionally, compounds which block the hERG channel can cause acquired LQT syndrome. Several FDA approved drugs have been removed from the market due to their hERG blocking activity. A cell-based hERG channel inhibition assay can be used to screen chemical compounds that inhibit hERG channel. This assay measures hERG channel activity using thallium ions as surrogate ions to measure potassium into the cells.
Tox21 Assay Protocol Summary:
hERG-U2OS cells were resuspended in culture medium and dispensed into 1536-well, black wall/clear-bottom plates at 1000cells/well/3uL using a Multidrop Combi dispenser (Thermo Fisher, Waltham, MA). After plates were incubated at 37 C overnight, 3 uL of Loading Buffer provided by FluxOR II Potassium Ion Channel Assay kit (Thermo, Carlsbad, CA) was added to each well. The assay plates were then incubated at room temperature in the dark for 1h. […] After the assay plates were incubated at room temperature for 10 min, 1 uL of Stimulus Buffer provided by FluxOR II Potassium Ion Channel Assay kit was added into each well and fluorescence intensity (480nm excitation/540nm emission) was continuously measured for 2 min at 1 second intervals using a Functional Drug Screening System (FDSS) 7000EX kinetic plate reader (Hamamatsu, Japan).
(hERG is a cardiac potassium channel; its block is linked to QT prolongation.)
Regarding `CC(=O)Nc1cc([As](=O)(O)O)ccc1O`, the “activity change, negative = inhibition” value was 4.76% [at 35.3 µM].
For the molecule `C=CC1CC=CCC1` (stereo not given), the “activity change, negative = inhibition” value is -4.18%.
Turning to `C(CCOCC1CO1)COCC1CO1` (stereo not given), the “activity change, negative = inhibition” value is -2.39%.
Turning to `CCN(CC)CCOC(=O)C(C)(c1ccccc1)c1ccccc1`, the Potency was 10.7 µM (active).
For the molecule `COC(C)(C)C`, the “activity change, negative = inhibition” value was -0.902%.
As for `CCOP(=O)(OCC)OP(=O)(OCC)OCC`, the “activity change, negative = inhibition” value is 2.01%.
Same read-out and setting: under `CCC/C(=N\OCC)C1=C(O)CC(CC(C)SCC)CC1=O` (stereo not given) stands 1.18%; under `CC(C(=O)c1ccccc1)N(C)C` (stereo not given), 9.11% [at 35.3 µM].
For the molecule `CC1(C)CON(Cc2ccccc2Cl)C1=O`, the “activity change, negative = inhibition” value was 2.63%.
On to `O=c1oc2ccccc2c(O)c1C1CCCc2ccccc21` (stereo not given), for which the “activity change, negative = inhibition” value is -5.64%.
The same measure, in the same setting: under `CC(=O)CC(c1ccc(Cl)cc1)c1c(O)c2ccccc2oc1=O` (stereo not given) stands -1.61%; under `Cc1coc2c1CCC(C)C2` (stereo not given), -5.23%; under `CCN(Cc1ccc(Cl)nc1)/C(=C/[N+](=O)[O-])NC`, -3.69% [at 35.3 µM].
With `Cc1ncc2n1-c1ccc(Cl)cc1C(c1ccccc1F)=NC2`, the “activity change, negative = inhibition” value is -10.7% [at 35.3 µM].
Turning to `CNC(=O)Oc1c(C(C)(C)C)cc(C)cc1C(C)(C)C`, the “activity change, negative = inhibition” value is -0.593%.
Consider `CNC(=O)Oc1cccc(C(C)C)c1`, for which the “activity change, negative = inhibition” value was -3.2%.
Turning to `Nc1cc2c3c(c1)C(c1ccccc1)=N[C@@H](NC(=O)c1cccnc1)C(=O)N3CC2`, the “activity change, negative = inhibition” value was -7.42%.
For the molecule `CC(Cl)(Cl)[N+](=O)[O-]`, the “activity change, negative = inhibition” value is -2.25%.
`COc1cccc(C(=O)NN(C(=O)c2cc(C)cc(C)c2)C(C)(C)C)c1C`: the “activity change, negative = inhibition” value is -9.88%.
Consider `Cc1cccc(C#N)c1`, for which the “activity change, negative = inhibition” value was 0.259%.
As for `CCCCOC(=O)[C@@H](C)Oc1ccc(Oc2ccc(C#N)cc2F)cc1`, the Potency was 4.34 µM (active).
As to `O=C1OC(c2ccc(O)c(S(=O)(=O)O)c2)(c2ccc(O)c(S(=O)(=O)O)c2)c2c(Br)c(Br)c(Br)c(Br)c21`, the “activity change, negative = inhibition” value was -3.19% [at 35.3 µM].
With `COC(=O)C(c1ccccc1)C1CCCCN1` (stereo not given), the “activity change, negative = inhibition” value is -4.49%.
Take `[O]=[Cd]`: the “activity change, negative = inhibition” value was 9.42%.
For the molecule `CC(C=O)Cc1ccc2c(c1)OCO2` (stereo not given), the “activity change, negative = inhibition” value is 0.145%.
On to `O=C1OC(CCN2CCCCC2)OC1(c1ccccc1)c1ccccc1` (stereo not given), for which the Potency is 0.848 µM (active).
With `[Cl][Sn]([Cl])([Cl])[Cl]`, the “activity change, negative = inhibition” value was 1.58%.
The same measure, in the same setting: under `N#CCCC#N` stands -4.21%.
For the molecule `O=[N+]([O-])c1cccc2c([N+](=O)[O-])cccc12`, the Potency was 24.7 µM (active).
For `O=[N+]([O-])c1cccc2cccnc12`, the “activity change, negative = inhibition” value was -0.29%.
Take `CC(C)CP(=S)(S)CC(C)C`: the “activity change, negative = inhibition” value is -13.7%.
Regarding `Fc1cc(Br)ccc1CBr`, the “activity change, negative = inhibition” value is 8.8% [at 35.3 µM].
`CC1=C(C(=O)O)N2C(=O)[C@@H](N)[C@H]2SC1`: the activity change, negative = inhibition is 3.94% [at 15.8 µM].
Consider `Cc1nnc2n1-c1sc(CCC(=O)N3CCOCC3)cc1C(c1ccccc1Cl)=NC2`, for which the “activity change, negative = inhibition” value is 0.355% [at 35.3 µM].
The same measure, in the same setting: under `CCC(C)(C)c1cc(-n2nc3ccccc3n2)c(O)c(C(C)(C)CC)c1` stands -3.17%.
Turning to `COc1ccc(C(=O)N2CCCC2=O)cc1`, the “activity change, negative = inhibition” value was -1.38% [at 35.3 µM].
For `COc1cc(OC)nc(Oc2cccc(Oc3nc(OC)cc(OC)n3)c2C(=O)O)n1`, the “activity change, negative = inhibition” value is -1.03%.
Regarding `CNC(=O)O/N=C(\C)SC`, the “activity change, negative = inhibition” value is 3.27%.
The same measure, in the same setting: under `C[C@]1(O)CC[C@H]2[C@@H]3CCC4=CC(=O)CC[C@]4(C)[C@@]3(F)[C@@H](O)C[C@@]21C` stands 3.42%.
With `COP(=S)(OC)Oc1ccc(S(N)(=O)=O)cc1`, the “activity change, negative = inhibition” value was 4.95% [at 35.3 µM].
